Laboratory results as given in ChEMBL document CHEMBL4513141, “CO-ADD screening of NIH (USA) - Clinical Collection” (2021).
Measured potencies and affinities stand elsewhere.

What was measured:
Staphylococcus aureus = details: Concentration 20 uM; ASSAY_TEST Inhibition of Bacterial Growth; detection method Absorption (OD600); MEDIA CAMHB; plate type 384well; NBS; CORNING #3640; time 18 hr
Escherichia coli = details: Concentration 20 uM; ASSAY_TEST Inhibition of Bacterial Growth; detection method Absorption (OD600); MEDIA CAMHB; plate type 384well; NBS; CORNING #3640; time 18 hr

SMILES: COc1cc(OC)c(C(=O)CCCN2CCCC2)c(OC)c1.Cl
- Inhibition (Staphylococcus aureus): 14.97%
- Inhibition (Escherichia coli): 2.85%

SMILES: Cl.c1ccc2c(c1)CCCC2C1=NCCN1 (configuration not stated) [TETRAHYDROZOLINE HYDROCHLORIDE]
- Inhibition (Staphylococcus aureus): 17.23%
- Inhibition (Escherichia coli): 7.52%

SMILES: CC(c1cc2ccccc2s1)N(O)C(N)=O (configuration not stated) [ZILEUTON]
- Inhibition (Staphylococcus aureus): -21.42%
- Inhibition (Escherichia coli): 6.17%

SMILES: NS(=O)(=O)c1cc2c(cc1C(F)(F)F)NC(Cc1ccccc1)NS2(=O)=O (configuration not stated) [BENDROFLUMETHIAZIDE]
- Inhibition (Staphylococcus aureus): 4.68%
- Inhibition (Escherichia coli): -3.75%

SMILES: COc1cc(/C=C/c2ccc(O)cc2)cc(OC)c1 [PTEROSTILBENE]
- Inhibition (Staphylococcus aureus): 13.68%
- Inhibition (Escherichia coli): 1.16%

SMILES: Cl.O.O=C(c1ccc(F)cc1)C1CCN(CCn2c(=S)[nH]c3ccccc3c2=O)CC1
- Inhibition (Staphylococcus aureus): 2.33%
- Inhibition (Escherichia coli): 1.4%

SMILES: CC(C)(C)NCC(O)COc1cccc2c1CC(O)C(O)C2 (configuration not stated) [NADOLOL]
- Inhibition (Staphylococcus aureus): 16.27%
- Inhibition (Escherichia coli): 3.67%

SMILES: CC1(C)O[C@@H]2C[C@H]3[C@@H]4C[C@H](F)C5=CC(=O)C=C[C@]5(C)[C@@]4(F)[C@@H](O)C[C@]3(C)[C@]2(C(=O)CO)O1 [FLUOCINOLONE ACETONIDE]
- Inhibition (Staphylococcus aureus): -31.13%
- Inhibition (Escherichia coli): 6.84%

SMILES: Nc1ncnc2c1ncn2[C@@H]1O[C@H](CO)C[C@@H]1O.O
- Inhibition (Staphylococcus aureus): 7.37%
- Inhibition (Escherichia coli): 1.02%

SMILES: COc1cc(C)nc(-n2nc(C)cc2OC)n1 [EPIRIZOLE]
- Inhibition (Staphylococcus aureus): 7.75%
- Inhibition (Escherichia coli): -0.13%

SMILES: CC(N/C(=N\C#N)Nc1ccncc1)C(C)(C)C.O (configuration not stated)
- Inhibition (Staphylococcus aureus): -1.94%
- Inhibition (Escherichia coli): -6.33%
